The values below come from PubChem BioAssay AID720555 (National Center for Advancing Translational Sciences (NCATS), 2013).

Structures are written as SMILES. “And” between values parts separate entries of the source, which are not always exact repeats. Equal values may be shown once. Inconclusive results are not listed. A number with no mark means an inactive call. The source made the active and inactive calls. The call rests on the fitted dose curve; in most records, active means well fitted inhibition curve with a large enough effect; inconclusive means small, poorly fitted or top-dose-only effect; inactive means no such curve, though single readings can be large or run the other way.

Sequence of RecQ-like DNA helicase BLM (Homo sapiens) (P54132 whole entry, looked up): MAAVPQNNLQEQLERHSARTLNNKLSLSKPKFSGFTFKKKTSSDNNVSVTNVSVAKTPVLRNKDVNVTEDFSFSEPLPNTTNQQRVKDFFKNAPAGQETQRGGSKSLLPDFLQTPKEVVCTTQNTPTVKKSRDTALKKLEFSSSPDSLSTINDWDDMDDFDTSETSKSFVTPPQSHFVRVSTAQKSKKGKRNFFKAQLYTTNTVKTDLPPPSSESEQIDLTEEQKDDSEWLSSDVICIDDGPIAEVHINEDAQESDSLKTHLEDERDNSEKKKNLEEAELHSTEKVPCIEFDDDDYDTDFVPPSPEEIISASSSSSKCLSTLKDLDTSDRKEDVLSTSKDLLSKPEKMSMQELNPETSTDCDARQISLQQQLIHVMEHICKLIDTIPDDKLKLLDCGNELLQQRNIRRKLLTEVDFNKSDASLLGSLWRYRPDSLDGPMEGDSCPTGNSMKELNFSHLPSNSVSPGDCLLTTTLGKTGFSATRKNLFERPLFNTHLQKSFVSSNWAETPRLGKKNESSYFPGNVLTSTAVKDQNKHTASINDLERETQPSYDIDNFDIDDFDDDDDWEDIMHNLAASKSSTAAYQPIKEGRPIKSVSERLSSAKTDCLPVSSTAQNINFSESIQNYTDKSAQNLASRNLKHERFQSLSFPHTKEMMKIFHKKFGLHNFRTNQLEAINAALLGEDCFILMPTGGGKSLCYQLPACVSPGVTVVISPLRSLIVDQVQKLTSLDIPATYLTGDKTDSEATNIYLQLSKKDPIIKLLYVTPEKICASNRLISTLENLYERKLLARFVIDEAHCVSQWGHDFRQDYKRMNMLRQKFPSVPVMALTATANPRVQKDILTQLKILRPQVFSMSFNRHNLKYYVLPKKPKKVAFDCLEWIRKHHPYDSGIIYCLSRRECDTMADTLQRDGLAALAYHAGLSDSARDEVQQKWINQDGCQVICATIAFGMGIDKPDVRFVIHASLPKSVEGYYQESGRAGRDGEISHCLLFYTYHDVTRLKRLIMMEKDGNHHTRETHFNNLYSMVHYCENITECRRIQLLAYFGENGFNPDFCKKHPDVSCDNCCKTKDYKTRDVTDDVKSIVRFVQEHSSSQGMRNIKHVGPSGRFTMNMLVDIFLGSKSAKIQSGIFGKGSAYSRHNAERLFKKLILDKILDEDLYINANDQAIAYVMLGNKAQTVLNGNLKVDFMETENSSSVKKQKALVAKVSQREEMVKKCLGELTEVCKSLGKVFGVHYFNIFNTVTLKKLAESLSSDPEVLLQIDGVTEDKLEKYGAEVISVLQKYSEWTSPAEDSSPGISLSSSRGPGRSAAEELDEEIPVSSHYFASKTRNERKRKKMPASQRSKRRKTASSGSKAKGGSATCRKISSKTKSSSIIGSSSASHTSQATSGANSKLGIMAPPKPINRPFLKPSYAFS

The assay has as its target RecQ-like DNA helicase BLM (Homo sapiens) (UniProt P54132). Description: qHTS for Inhibitors of Bloom's syndrome helicase (BLM): Helicase DNA unwinding fluorescent orthogonal confirmatory assay for SAR. Particulars: fluorescence, orthogonal confirmation; series mostly up to 55.6 µM; activity change, negative = inhibition: at the top concentration. The procedure, abridged: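 Gel-based orthogonal unwinding test: native PAGE separated substrate from single-stranded product of a fluorescent DNA duplex processed by purified BLM (2mM ATP, 50mM NaCl, room temperature). Bands were quantified and normalised against no-enzyme and no-inhibitor wells.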
(qHTS replaces the single test concentration by a dilution series.)
Turning to `N#Cc1ccc(NC(=O)Nc2nnc(-c3ccncc3)s2)cc1`, the Potency was 7.94 µM (active).

For the compound `N/C(=N\c1nnc(-c2ccncc2)s1)Nc1ccc(F)c(C(F)(F)F)c1`, the Potency is 35.5 µM (active). On to `O=C(Nc1ccc(Cl)c(C(F)(F)F)c1)Nc1nnc(-c2cccnc2)s1`, for which the Potency was 3.16 µM (active).

`O=C(Nc1ccc(Cl)c(Cl)c1)Nc1ccc(-c2ccncc2)s1`: the “activity change, negative = inhibition” value is 5.54% [at 53.6 µM]. Turning to `O=C(Nc1ccc(Cl)c(Cl)c1)Nc1nnc(-c2cccnc2)s1`, the Potency is 3.55 µM (active).

`O=C(Nc1ccc(Cl)c(C(F)(F)F)c1)Nc1nnc(-c2ccncc2)s1`: the Potency was 7.08 µM (active). Still for that read-out and setting: as for `N#Cc1cc(NC(=O)Nc2nnc(-c3ccncc3)s2)ccc1-c1cn[nH]c1`, the figure is 1.58 µM (active) and 7.08 µM (active); as for `O=C(Nc1ccc(N2CCOCC2)c(C(F)(F)F)c1)Nc1nnc(-c2ccncc2)s1`, 28.2 µM (active). Consider `O=C(NCc1ccccc1)Nc1nnc(-c2ccncc2)s1`, for which the “activity change, negative = inhibition” value is -10.1%. For the compound `O=C(Nc1ccc(Br)cc1)Nc1nnc(-c2ccncc2)s1`, the Potency is 12.6 µM (active). Turning to `Cc1cc(NC(=O)Nc2nnc(-c3cccnc3)s2)ccc1F`, the Potency was 25.1 µM (active).

Take `O=C(Nc1ccc(Cl)c([N+](=O)[O-])c1)Nc1cccc(-c2ccncc2)n1`: the Potency was 2.82 µM (active). In the case of `O=C(Nc1cccc(C(F)(F)F)c1)Nc1nnc(-c2ccncc2)s1`, the Potency is 14.1 µM (active).

Consider `O=C(Nc1ccc(Cl)c(Cl)c1)Nc1ncc(-c2ccncc2)s1`, for which the “activity change, negative = inhibition” value was -22.2% [at 53.6 µM].

`Cc1cc(NC(=O)Nc2nnc(-c3ccncc3)s2)ccc1-c1cn[nH]c1`: the Potency is 11.2 µM (active). Regarding `Cc1cc(NC(=O)Nc2nnc(-c3cccnc3)s2)ccc1Cl`, the Potency was 7.94 µM (active) and 3.98 µM (active).
